Consider 22 sequences from the supplement of paper PMC6555819.

The assay relates to RXRa homodimer (NR concentration 180 nM). The assay is described as follows: PBM binding z-score (relative to random genomic background probes); higher = stronger binding; sequences stand for … in GC…GCGATTGACAGCGTAGAATGAAGG
Summed up:
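Regression normalization was applied to scanned fluorescence from custom Agilent 4×180K protein-binding microarrays. Before scanning, arrays were incubated 1 h with ligand-free nuclear receptor dimers, and binding was detected with antibodies against each partner (one per run). Binding z-scores use the random background probes as reference.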
Consider CCGAGTAGGTTATGGGGCATCCAGGCAACGGTGA, for which the PBM binding z-score was 0.858.
As for GGAAAGAGGGCAAAGTTGATAGCATCTGTCGACG, the figure is 2.81; as for CAGCCTAGGTCAAGGCCAGTATAGGAGGAACGTT, 2.75.
AGTATTAGTTGAGACGAGGGCAACCGATAGGTTG returned a PBM binding z-score of 0.65.
As for TCTCGGAGGACACGAAAGATCAGAGCTCGACATC, the figure is 0.321; as for ATAAGTAGGTTAAGGGTCATTCAGGTTGGTTCGC, 6.11.
The sequence CCTAGTTGGTTAGGAGGTCACACACCGGATATGA registered a PBM binding z-score of 3.97.
Next, CGTCAAAGTTCAACTAAGGTAACGGAAAGCACGC: 5.09; ATCTCTAGGTAACAGTTCAGTGAATCCCGAGGAT: 0.513.
As for TAGCCTAGGTCAGATCGGGCCACTATACGCTATA, the figure is 1.48.
For CGTCAAAGTTAAACTAAGGTAACGTAAAGCACGC, the PBM binding z-score came out at 0.521.
Next, ACTTACGGGTCAACGAGGTTTTAGCACGCGTATA: 5.5; CCTGCTAGGTCAATGGTTAGCTAAAGCAGCTCGC: 1.78.
As for CGTCAAAGTTCATCTAAGGTAACGTAAAGCACGC, the figure is 4.66; as for TCTTGTAGATCAAAGGTTAAGTAAGCCGAAGCCT, 3.27; as for CCGACTGGGGCAGAAAGGGTACCATACCATCCGG, 0.143.
Next, GCTGCTAGGTCAACTGATGGTCAGGTAAAGCTCG: 3; TCAGACAGGTGCAGGTAACTCAGGTACGCAGTCG: 0.745; TAGCCTAGGTCATGCGGGCCGGTATAGTGTCGGC: 3.02.
The sequence TTTTGTAGATCAATAGAGGTTAAGAAAGTGCGCT displayed a PBM binding z-score of 1.52.
Sequence TAGCCTAGGTCATTGGTCCAGTATAGTACGCATC had a PBM binding z-score of 2.74.
Next, TCATATAGGTAAATGCAAGGTGAAAGTCCGATCT: 1.36.
